This is a sample that favours compounds with a hit; in the whole collection about 5% have one here.
SENP8 block-1: SENP8 (human) protease inhibition | Q96LD8 | recombinant SENP8, Nedd8 substrate fluorescence | inhibition, % at 20 µM | 0.64% of 360,000 active | AID 602440; in the data active = inhibition mostly above about 40%, no sharp cut-off; inactive = mostly below about 27%
Target sequence (Q96LD8 whole entry, looked up): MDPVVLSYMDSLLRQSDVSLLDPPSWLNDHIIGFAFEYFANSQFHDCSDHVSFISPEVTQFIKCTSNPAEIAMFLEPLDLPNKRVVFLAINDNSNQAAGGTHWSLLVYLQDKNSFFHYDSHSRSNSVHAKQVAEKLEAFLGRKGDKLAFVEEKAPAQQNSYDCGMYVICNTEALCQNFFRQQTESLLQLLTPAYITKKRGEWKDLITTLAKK
SENP8 block-2: blocks the human protease SENP8. 1.2% of 330,000 active. purified SENP8, Z-RLRGG-aminoluciferin cleavage, luminescence. inhibition, % at 10 µM; in the data active = inhibition above about 50%
EBI2 block: EBI2 (human) antagonism. EBI2 beta-arrestin recruitment, luminescence, 7a,25-OHC stimulated. inhibition, % at 5 µM. 0.81% of 360,000 active; in the data active = inhibition above about 38%;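 also: enzyme fragment complementation signal reports receptor beta-arrestin coupling in cells; 0% = agonist plus DMSO wells and 100% = wells without agonist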
SENP7 inh: inhibitors of human SENP7 protease; inhibition, % at 5 µM; Q9BQF6; recombinant SENP7, Z-RLRGG-aminoluciferin luminescence, 40 min; AID 434973; 1.5% of 330,000 active;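 active = inhibition above about 50% at the single test dose, limit read from the data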;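 also: plate controls were DMSO with enzyme for no effect and no enzyme buffer wells for full effect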
Target sequence (Q9BQF6 706-1050 limits assumed): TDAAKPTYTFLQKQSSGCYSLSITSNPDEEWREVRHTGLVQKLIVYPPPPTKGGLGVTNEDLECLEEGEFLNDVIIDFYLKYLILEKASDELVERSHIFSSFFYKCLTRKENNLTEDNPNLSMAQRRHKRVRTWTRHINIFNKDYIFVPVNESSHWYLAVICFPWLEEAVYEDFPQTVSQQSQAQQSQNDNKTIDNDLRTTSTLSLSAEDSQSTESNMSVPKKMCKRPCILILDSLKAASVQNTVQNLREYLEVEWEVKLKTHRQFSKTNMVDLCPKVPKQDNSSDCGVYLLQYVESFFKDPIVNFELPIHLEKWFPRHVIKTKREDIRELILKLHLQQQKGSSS
SENP6 block: inhibitors of human SENP6 protease; Q9GZR1; Recombinant SENP6 catalytic domain, aminoluciferin luminescence; inhibition, % at 10 µM; 1.8% of 330,000 active;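 active = inhibition above about 50% at the single tested dose, limit read from the data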;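 also: plate controls were DMSO wells with enzyme for no effect and DMSO wells lacking enzyme for full effect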
AHR activator: human AHR activation; 2.5% of 320,000 active; activation, % at 5 µM; AHR-responsive luciferase reporter cells, luminescence; in the data active = activation above about 47%;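 also: 0% = vehicle wells and 100% = reference agonist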
An asterisk follows results filed as active; i = inactive; . = not tested or not shown.

SMILES | SENP8 block-1 | SENP8 block-2 | EBI2 block | SENP7 inh | SENP6 block | AHR activator
O=C(NCCCc1ccccc1)C1CCC(=O)N(Cc2ccc(Cl)cc2)C1 (stereo unspecified) | 10.8 | 6.0 | 34.8 | 5.8 | -3.5 | 1.1
COc1ccc(/C=N/Nc2cc(C)nc3c(C)cccc23)cc1 | -302.5 | -1.6 | -18.5 | 11.9 | 1.1 | 70.8*
COc1ccc(-n2c(SCC(=O)NCC3CCCO3)nc3n[nH]c(C)c3c2=N)cc1 (stereo unspecified) | 5.1 | -9.2 | -12.5 | 12.6 | -13.9 | 10.7
O=C(Cn1cc(SCc2ccccc2Cl)c2ccccc21)N1CCOCC1 | 10.7 | 42.9 | 5.0 | 40.1 | 74.6* | 17.2
CC(C)N(C)c1ncnc2c1ncn2[C@H]1CN(Cc2ccccc2)C[C@@H](CO)O1 | 8.4 | . | 16.2 | . | . | .
O=C(N/N=C\c1ccc(Oc2ccccc2)cc1)c1csnn1 | -0.2 | 71.4* | -0.2 | 76.7* | 74.9* | 12.3
Cc1ccc(NC(=O)CS(=O)CC(=O)Nc2cnc3ccccc3c2)cc1Cl (stereo unspecified) | 11.4 | 0.8 | 6.3 | 1.3 | 6.0 | -2.3
CC(C)C[C@@H](CNCC(=O)[C@H](CC(C)C)NC(=O)c1[nH]cnc1C(=O)N[C@H](CN)CC(C)C)NC(=O)c1nc[nH]c1C(=O)N[C@@H](CC(=O)O)C(=O)O | 12.7 | . | -3.5 | . | . | .
COc1cc2c(cc1OC)C(c1ccc(C(F)(F)F)cc1)CC(=O)N2 (stereo unspecified) | 4.7 | -9.2 | 5.1 | -9.1 | 2.4 | 54.2*
CCNc1nc(NCC)nc(N/N=C/c2cc(OC)c(OC)c(OC)c2)n1 | 2.6 | -1.9 | -1.4 | 3.1 | -15.2 | 32.3
Cc1nc2ccc(NC(=O)c3ccccc3)cc2c(=O)n1Cc1ccc(F)cc1 | -21.8 | . | 23.7 | . | . | .
COC(=O)Cc1[nH]n(-c2nc3ccccc3s2)c(=O)c1C(C)=O | -1.6 | 21.1 | -7.3 | 6.4 | 50.0 | 3.4
CC(=O)c1c(C(C)=O)c(C)n(-c2nc(-c3ccc(Br)cc3)c(C)s2)c1C | 5.1 | 0.1 | 11.9 | -5.0 | -12.5 | 56.4*
O=C(Nc1ccccc1N1CCOCC1)c1cccc2ccccc12 | 6.9 | . | -6.4 | . | . | .
CCOc1ccccc1-n1nnnc1SC(C)C(=O)OC (stereo unspecified) | 11.0 | 7.5 | 3.1 | 2.4 | 4.1 | -0.5
CC(=O)c1ccc(S(=O)(=O)N2CCN(C(=O)c3ccc(-n4nc(C)c(Cl)c4C)cc3)CC2)cc1 | 13.4 | -17.7 | 36.0 | -9.0 | -8.9 | -2.1
Cc1cccc(C(C(=O)NC2CCCCC2)N(Cc2cccnc2)C(=O)c2csnn2)c1 (stereo unspecified) | 9.8 | -3.0 | -11.5 | 5.1 | -9.6 | -1.9
O=C(NCc1cccnc1)c1c(O)c2cccc3c2n(c1=O)CCC3 | -73.7 | -15.6 | -4.3 | -10.6 | -13.7 | 77.3*
COc1cc(C(=O)Nc2ccc(Oc3ncnc4sc(-c5ccccc5)cc34)cc2)cc(OC)c1OC | -4.8 | 4.1 | 12.9 | 4.7 | 5.5 | 0.2
Cc1ccc(CC2(C)C(=O)Nc3c(Cl)cccc32)cc1 (stereo unspecified) | 14.8 | . | 6.3 | . | . | .
O=C(NNc1nc2ccccc2s1)c1ccc(F)cc1 | -1.4 | -0.8 | -2.3 | 2.6 | -0.6 | 53.9*
N#Cc1cc2c(nc1SCc1nc3ccccc3[nH]1)CCC2 | . | 54.1* | . | 12.1 | 80.6* | 25.6
Cc1cc(C)c(O)c(-c2n[nH]c3c2C(c2cccc(O)c2)N(Cc2ccco2)C3=O)c1 (stereo unspecified) | 15.3 | -10.0 | 7.5 | 1.6 | -15.3 | 65.3*
Cc1ccc2c(C(=O)CN3CCN(C4CCCCC4)CC3)c(C)[nH]c2c1 | 16.4 | 3.0 | 0.9 | -6.7 | 7.1 | 19.5
O=C(NCCCN1CCOCC1)c1cc(-c2ccc(Br)cc2)nc2ccccc12 | -13.8 | -12.1 | -5.0 | -4.1 | -9.2 | 75.3*
SMILES | SENP8 block-1 | SENP8 block-2 | EBI2 block | SENP7 inh | SENP6 block | AHR activator
Fc1ccc(N/N=C/c2ccncc2)c(F)c1 | 1.4 | 44.3 | 0.7 | 30.5 | 58.5* | 31.4
Cc1ccc(S(=O)(=O)Nc2cc(Cl)ccc2-n2cncn2)cc1 | 15.0 | -0.2 | 6.5 | -3.8 | -7.3 | 17.3
CCn1cc(/C=C(\NC(=O)c2cc(OC)c(OC)c(OC)c2)C(=O)N2CCOCC2)c2ccccc21 | -1.1 | . | -2.0 | . | . | .
COc1ccccc1/C=N/N(C(C)=O)c1nc(-c2ccc(F)cc2)cs1 | 20.9 | 2.8 | 7.5 | -0.5 | 0.2 | 55.9*
O=C1N/C(=N/O)S/C1=C/c1cccc([N+](=O)[O-])c1 | 30.3 | 18.6 | 1.8 | 12.8 | 57.4* | 3.1
Cc1ccc(C=Nc2ccccc2C(N)=O)o1 | -0.2 | -1.1 | -3.9 | 10.7 | 24.2 | 15.6
O=C(COc1ccccc1[N+](=O)[O-])N/N=C/c1cccc(OC(=O)c2ccc3c(c2)OCO3)c1 | 9.7 | 41.7 | 3.8 | 77.2* | 71.2* | 3.0
CCOC(=O)c1c(C)n(C)c2ccc(OC)c(NC(=O)CN3CCSCC3)c12 | 15.2 | -8.8 | -5.7 | 2.6 | 4.7 | 7.0
CCOc1ccc(Nc2nc3c(C)cccc3cc2C#N)cc1 | 25.2 | 4.9 | -4.2 | 6.0 | -10.7 | 50.1*
O=Cc1cc(N=Nc2cccc(C(=O)O)c2)ccc1O | 22.6 | 96.6* | -5.4 | 97.6* | 94.8* | 4.2
N#C/C(=C\c1c[nH]c2ccccc12)C(=O)NC1CCCC1 | -19.6 | -7.3 | -3.9 | 2.8 | -12.9 | 63.8*
CCN(CC)c1ccc(C(=O)OCC(=O)NC(C)(C)C)cc1 | 4.8 | 2.7 | 3.7 | -0.2 | -2.5 | 7.3
CC(C)CC(=O)N1CCC(N(CCc2ccccc2)Cc2ccccc2)CC1 | 8.2 | 3.1 | 14.1 | 5.4 | 7.4 | -2.0
CC(C)NC(=O)c1cc(C2CCCCN2S(=O)(=O)c2ccc(F)cc2F)on1 (stereo unspecified) | 5.5 | . | -5.2 | . | . | .
CCCCN=C(Nc1ccc(Cl)cc1)c1cccnc1 | 15.6 | -9.7 | 5.7 | -4.9 | -12.2 | 88.5*
COc1ccc(OC)c(NC(=O)C2CC(=O)N(Cc3ccco3)C2)c1 (stereo unspecified) | 7.2 | -9.5 | -10.9 | 5.0 | -3.4 | .
C=CCSc1nc2sc3c(c2c(=O)n1CC)CCc1ccccc1-3 | 16.1 | -5.6 | 36.9 | -2.2 | 1.9 | 56.3*
O=C(c1ccccc1)N1CCN(c2ccc([N+](=O)[O-])c(N3CCOCC3)c2)CC1 | 13.1 | -16.4 | -2.7 | -1.6 | -6.8 | -1.1
COc1cccc(-c2cc(C(F)(F)F)n3nc(N)nc3n2)c1 | i | 2.2 | 5.2 | 3.8 | 6.5 | 68.5*
O=C(O)c1ccc(COc2ccc3ccccc3c2)o1 | 16.1 | 81.3* | -2.2 | 54.9* | 88.8* | 6.6
CCc1ccc2[nH]c(C(=O)Nc3ccc(F)cc3Br)cc2c1 | -27.8 | -1.7 | -2.2 | 5.2 | 0.7 | 48.6*
Cc1cccc(C)c1NC(=O)c1c[nH]c2ccccc12 | 13.8 | -3.1 | 3.2 | -3.9 | 12.5 | 54.9*
COc1cc(/C=N/Nc2nncn2/N=C/c2ccc(O)c(OC)c2)ccc1O | -106.4 | -8.4 | -15.0 | -2.5 | -13.4 | 15.1
O=C(OCn1ncc(Cl)c(Cl)c1=O)c1cccc(C(F)(F)F)c1 | 7.8 | 1.0 | 51.7* | -0.3 | 4.3 | 5.1
C=CCN(CC=C)C(=S)NC(=O)c1ccc(OC)cc1 | 12.4 | -12.9 | -4.3 | -7.7 | -42.6 | 51.1*
O=C(Nc1cccnc1)c1ccc2snnc2c1 | 7.9 | 3.9 | 5.8 | -7.1 | 1.9 | 26.7
CC(C)(C)c1ccc(C(=O)N2CCN(CCNC(=O)C(=O)NCc3ccccc3)CC2)cc1 | -0.5 | -9.9 | -2.1 | -4.9 | -13.5 | 0.7
COc1nc(NCCc2ccc(OC)c(OC)c2)nc(Nc2ccccc2)n1 | 9.3 | -8.1 | -1.2 | -5.2 | -8.1 | 48.1*

Assay outcomes: PubChem, several laboratories
